Experimental data taken from PubChem BioAssay (Tox21).
Several values for one entry are separate records, joined by “and”; a condition that tells them apart may be missing. Identical values can stand only once. Results filed as inconclusive are left out. Entries that show only a call come without a potency. Some structures have more than one record in an assay (separate samples or runs), and their calls can disagree. Activity calls are given as the source filed them. Unless noted, calls follow the shape of the dose curve; as a rule, active = well fitted curve in the direction sought with a large enough effect in the repeat runs; inconclusive = weak or mixed curves; inactive = no such curve, though single readings can be large; an effect the other way counts as inactive or inconclusive.

Key:
[1] = qHTS assay to identify small molecule agonists of the NFkB signaling pathway (AID 1159509; active = well fitted curve in the direction sought with a large enough effect in the signal ratio in the repeat runs, not every such curve was filed as active; the % refers to the signal ratio)
Method in brief: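 NFkB-bla ME-180 cells carry a beta-lactamase reporter under an NF-kB response element. They were plated overnight, then exposed to compounds for 5 h at 37 C. Read-out is LiveBLAzer FRET after 1.5 hr at room temperature (405 nm excitation; 460/530 nm emission).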

[2] = qHTS assay to identify small molecule agonists of the NFkB signaling pathway - cell viability counter screen (AID 1159515; calls by dose curve; also: nearly all actives have a fitted effect of over 55% in size)
Method in brief: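 NFkB-bla ME-180 cells, 2,000/well, were plated overnight at 37 C, 5% CO2, then exposed to compounds in DMSO for 5 hr. After the bla FRET read, CellTiter-Glo was added to the same wells; luminescence was read after 30 min at room temperature.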

[3] = qHTS assay to identify small molecule agonists of the endoplasmic reticulum stress response signaling pathway (AID 1159516; active = well fitted activation curve with a large enough effect in the signal ratio in the repeat runs, not every such curve was filed as active; the % refers to the signal ratio)
Method in brief: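 CellSensor ESRE-bla HeLa cells, carrying a beta-lactamase reporter driven by the ER stress response element, were plated overnight and exposed to compounds for 5 hr at 37 C. Reporter activity was read as FRET substrate fluorescence after 2 hr at room temperature.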

[4] = qHTS assay to identify small molecule agonists of the endoplasmic reticulum stress response signaling pathway - cell viability counter screen (AID 1159517; calls by dose curve; also: nearly all actives have a fitted effect of over 50% in size)
Method in brief: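 ESRE-bla HeLa cells, 1,500 per well, seeded overnight then treated with compounds for 5 hr at 37 C. After the beta-lactamase read, viability in the same wells is measured by CellTiter-Glo luminescence after 30 min at room temperature.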

[5] = qHTS assay to identify small molecule antagonists of the retinoid-related orphan receptor gamma (ROR-gamma) signaling pathway - cell viability counter screen (AID 1159520); also: nearly all actives have a fitted effect of over 50% in size
Method in brief: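 Tet-on ROR gamma CHO cells were given compounds for 2 hr, then doxycycline hyclate at 1 uM final, and incubated 16 hr at 37 C. Viability was measured as ATP content by CellTiter-Glo luminescence.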

[6] = qHTS assay to identify small molecule agonists of the AP-1 signaling pathway - cell viability counter screen (AID 1159525; calls by dose curve; also: nearly all actives have a fitted effect of over 55% in size)
Method in brief: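 AP-1-bla ME-180 cells in Opti-MEM with 0.5% dialyzed FBS, compound exposure 5 h at 37 C in 15-point titration. Viability read in the same wells as ATP content by CellTiter-Glo luminescence, normalised to tetra-n-octylammonium bromide and DMSO controls.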

[7] = qHTS assay to identify small molecule agonists of the AP-1 signaling pathway (AID 1159526; calls by dose curve)
[8] = qHTS assay to identify small molecule agonists of the RXR signaling pathway - cell viability counter screen (AID 1159529); also: nearly all actives have a fitted effect of over 50% in size; also: potency is read from the fitted curve at half-maximal effect
Method in brief: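 Cell viability is measured by CellTiter-Glo luminescence, 30 min at room temperature, in wells already read for beta-lactamase. Engineered HEK 293T cells (RXR-alpha-UAS-bla) are dosed 16 hr at 37 C. Tetraoctyl ammonium bromide serves as positive control.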

[9] = qHTS assay to identify small molecule antagonists of the retinoic acid receptor (RAR) signaling pathway (AID 1159552; also: nearly all actives have a fitted effect of over 50% in size; also: potency is read from the fitted curve at half-maximal effect)
Method in brief: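 Quantitative HTS in C3RL4 RARE-luciferase reporter cells. Compounds were added with 1 uM (final) retinol; luminescence was read after 6 hr.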

[10] = qHTS assay to identify small molecule antagonists of the estrogen related receptor (ERR) signaling pathway from Tox21 library - cell viability counter screen (AID 1224834); also: nearly all actives have a fitted effect of over 30% in size
Method in brief: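 ERR reporter cells were plated 6 h before compound addition, then exposed to test compounds in DMSO for 17.5 h at 37 C. Viability was read as CellTiter-Fluor fluorescence after a 30-minute incubation at 37 C.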

[11] = target: Luciferin 4-monooxygenase (Photinus pyralis) (UniProt P08659); assay: qHTS assay to identify small molecule inhibitors of firefly luciferase (AID 1224835); also: nearly all actives have a fitted effect of over 25% in size
Method in brief: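 Biochemical qHTS: compounds run as interplate titrations against purified firefly enzyme, with D-luciferin and ATP each at its KM concentration. Light output recorded by CCD imaging.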

[12] = qHTS assay to identify small molecule antagonists of the constitutive androstane receptor (CAR) signaling pathway - cell viability counter screen (AID 1224837); also: nearly all actives have a fitted effect of over 45% in size
Method in brief: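 HepG2 cells stably expressing hCAR and a CYP2B6-2.2kb reporter were plated and pre-incubated 4 hr at 37 C/5% CO2, then given compounds at 15 concentrations plus 50 nM CITCO (final). After 23 hr, viability was read by CellTiter-Fluor fluorescence.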

[13] = target: Retinoic acid receptor RXR-alpha (Homo sapiens) (UniProt P19793); assay: qHTS assay to identify small molecule agonists of the RXR signaling pathway (AID 1159527; calls by dose curve; also: nearly all actives have a fitted effect of over 35% in size; also: potency is read from the fitted curve at half-maximal effect)
Method in brief: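 qHTS of the Tox21 10K library in GeneBLAzer RXR-alpha HEK 293T cells carrying a beta-lactamase reporter […]; 16 hr treatment, 9-cis retinoic acid as agonist control, FRET read-out.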

[14] = qHTS assay to identify small molecule antagonists of the retinoid acid receptor (RAR) signaling pathway - cell viability counter screen (AID 1159551); also: nearly all actives have a fitted effect of over 35% in size
Method in brief: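 C3RL4 cells were seeded overnight at 37 C, then treated with compounds plus 1 uM (final) retinol for 6 h at 37 C. Viability was read as ATP by CellTiter-Glo luminescence after 30 min at room temperature.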

[15] = qHTS assay to identify small molecule agonists of the constitutive androstane receptor (CAR) signaling pathway - cell viability counter screen (AID 1224836); also: nearly all actives have a fitted effect of over 45% in size
Method in brief: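 Counter screen multiplexed with the CAR reporter readout: HepG2 cells co-transfected with hCAR and the CYP2B6-2.2kb construct receive a 15-concentration compound series and 0.75 uM PK11195 (final), then CellTiter-Fluor fluorescence is read after 23 h.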

[16] = qHTS assay to identify small molecule antagonists of the vitamin D receptor (VDR) signaling pathway - cell viability counter screen (AID 743225); also: nearly all actives have a fitted effect of over 50% in size
Method in brief: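 Cells (VDR-UAS-bla HEK 293T) are plated, rested 4 h at 37C, dosed with compound and 3 nM final 1-alpha,25-dihydroxy vitamin D3, and incubated 16 h. Viability is taken from CellTiter-Glo luminescence in the reporter wells.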

[17] = target: Nuclear receptor ROR-gamma (Homo sapiens) (UniProt P51449); assay: qHTS assay to identify small molecule antagonists of the retinoid-related orphan receptor gamma (ROR-gamma) signaling pathway (AID 1159521)
Method in brief: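 RORγ antagonism is scored from reduced reporter luminescence in Tet-on CHO cells. Induction used 1 uM final doxycycline hyclate for 16 h at 37 C, following a 2 h compound exposure.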

[18] = qHTS assay to identify small molecule agonists of the retinoic acid receptor (RAR) signaling pathway (AID 1159553); details: C3RL4 RARE luciferase reporter, agonist, 6 h
Method in brief: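 C3RL4 cells carrying a RARE luciferase reporter were plated overnight at 37 C, then exposed to compounds in DMSO for 6 hr at 37 C and 5% CO2. Luminescence was read 30 min after luciferase reagent addition at room temperature.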

[19] = activation: at 73.3 µM (top of the series) unless noted

Chain of Retinoic acid receptor RXR-alpha (Homo sapiens) (P19793 whole entry, looked up): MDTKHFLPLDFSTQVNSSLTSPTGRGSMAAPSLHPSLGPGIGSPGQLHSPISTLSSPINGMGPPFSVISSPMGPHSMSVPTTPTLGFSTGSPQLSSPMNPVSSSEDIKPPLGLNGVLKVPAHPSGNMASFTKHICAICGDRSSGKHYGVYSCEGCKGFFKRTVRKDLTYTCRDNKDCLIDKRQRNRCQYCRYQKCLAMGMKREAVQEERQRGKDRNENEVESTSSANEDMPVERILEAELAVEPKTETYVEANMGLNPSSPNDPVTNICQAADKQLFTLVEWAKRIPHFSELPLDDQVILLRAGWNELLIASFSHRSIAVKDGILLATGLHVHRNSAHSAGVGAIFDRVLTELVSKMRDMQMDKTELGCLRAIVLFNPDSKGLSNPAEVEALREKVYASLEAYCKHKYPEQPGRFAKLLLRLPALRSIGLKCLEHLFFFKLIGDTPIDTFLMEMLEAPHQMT
Chain of Luciferin 4-monooxygenase (Photinus pyralis) (P08659 whole entry, looked up): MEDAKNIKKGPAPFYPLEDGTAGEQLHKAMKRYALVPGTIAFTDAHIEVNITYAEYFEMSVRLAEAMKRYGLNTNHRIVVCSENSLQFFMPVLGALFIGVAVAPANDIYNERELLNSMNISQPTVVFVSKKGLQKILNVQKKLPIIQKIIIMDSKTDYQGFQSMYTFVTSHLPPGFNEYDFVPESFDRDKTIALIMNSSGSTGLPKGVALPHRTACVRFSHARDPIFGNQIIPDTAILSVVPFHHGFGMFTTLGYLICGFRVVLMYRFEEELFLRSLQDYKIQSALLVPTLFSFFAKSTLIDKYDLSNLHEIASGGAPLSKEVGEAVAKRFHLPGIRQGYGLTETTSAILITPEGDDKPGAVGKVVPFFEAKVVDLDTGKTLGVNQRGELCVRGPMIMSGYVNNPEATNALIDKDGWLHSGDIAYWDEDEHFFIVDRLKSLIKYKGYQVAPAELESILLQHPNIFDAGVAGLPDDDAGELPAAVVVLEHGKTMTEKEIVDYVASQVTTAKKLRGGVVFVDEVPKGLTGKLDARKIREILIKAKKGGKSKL

Row | Compound | outcome [1] | outcome [2] | outcome [3] | outcome [4] | Potency [5] | Potency [6] | Potency [7] | Potency [8] | Potency [9] | Potency [10] | Potency [11] | Potency [12] | Potency [13] | outcome [14] | Potency [15] | outcome [16] | Potency [17] | Potency [18, 19] | activation [18, 19] | activation ([18]; at 73.3 µM (top of the series))
1 | CC(C)=C[C@@H]1[C@@H](C(=O)OCc2coc(Cc3ccccc3)c2)C1(C)C | inactive | inactive | inactive | inactive | inactive | inactive | inactive | inactive | inactive | inactive | inactive | inactive | – | – | – | – | – | – | – | –
2 | CN(C)[C@@H]1C(=O)C(C(N)=O)=C(O)[C@@]2(O)C(=O)C3=C(O)c4c(O)cccc4[C@@](C)(O)[C@H]3C[C@@H]12 | inactive | inactive | – | inactive | inactive | inactive | inactive | inactive | – | inactive | – | inactive | inactive | inactive | inactive | – | – | – | – | –
3 | O=[N+]([O-])c1ccc(Oc2ccc(Cl)cc2Cl)cc1 | inactive | inactive | – | inactive | inactive | inactive | inactive | 43.9 µM (active) and inactive | – | inactive | inactive | inactive | 696 nM (active) | inactive | – | inactive | inactive | – | – | –
4 | C#CC(C)(C)NC(=O)c1cc(Cl)cc(Cl)c1 | inactive | inactive | – | inactive | inactive | inactive | inactive | inactive | inactive | inactive | inactive | inactive | inactive | inactive | – | inactive | inactive | inactive | – | –
5 | OCCN(CCO)CCO | inactive | inactive | – | inactive | inactive | inactive | inactive | inactive | inactive | inactive | inactive | inactive | inactive | inactive | inactive | inactive | – | – | – | –
6 | CC(C)(C)C(O)(CCc1ccc(Cl)cc1)Cn1cncn1 (stereo not drawn) | inactive | inactive | – | inactive | inactive | inactive | inactive | inactive | inactive | – | inactive | inactive | inactive | – | inactive | inactive | inactive | – | -3.95% [at 94.8 µM] (active) | -2.94% (inactive)
7 | CCOC(=O)c1ccccc1C(=O)OCC | inactive | inactive | – | inactive | inactive | inactive | inactive | inactive | inactive | inactive | inactive | inactive | – | – | – | inactive | inactive | – | – | –
8 | CCNc1nc(NC(C)(C)C)nc(SC)n1 | inactive | inactive | inactive | inactive | inactive | inactive | inactive | inactive and 49 µM (active) | inactive | inactive | inactive | inactive | – | inactive | inactive | inactive | – | – | – | –
9 | CC(C)C#N | inactive | inactive | – | inactive | inactive | inactive | inactive | inactive | 16.3 µM (active) and inactive | inactive | inactive | inactive | 9.26 µM (active) and inactive | inactive | – | inactive | inactive | – | – | –
